# In the supplement of paper PMC3334620:
# The full ranking holds about 33,000 sequences; the median of “E-score (-0.5 to 0.5)” is about -0.054, and the highest 2% start at about 0.35. What follows is part of a selection rich in the highest values, with near analogues and random picks from the rest.
# Molecular target: T1, Stb5 (UniProt P38699)
# T1 sequence: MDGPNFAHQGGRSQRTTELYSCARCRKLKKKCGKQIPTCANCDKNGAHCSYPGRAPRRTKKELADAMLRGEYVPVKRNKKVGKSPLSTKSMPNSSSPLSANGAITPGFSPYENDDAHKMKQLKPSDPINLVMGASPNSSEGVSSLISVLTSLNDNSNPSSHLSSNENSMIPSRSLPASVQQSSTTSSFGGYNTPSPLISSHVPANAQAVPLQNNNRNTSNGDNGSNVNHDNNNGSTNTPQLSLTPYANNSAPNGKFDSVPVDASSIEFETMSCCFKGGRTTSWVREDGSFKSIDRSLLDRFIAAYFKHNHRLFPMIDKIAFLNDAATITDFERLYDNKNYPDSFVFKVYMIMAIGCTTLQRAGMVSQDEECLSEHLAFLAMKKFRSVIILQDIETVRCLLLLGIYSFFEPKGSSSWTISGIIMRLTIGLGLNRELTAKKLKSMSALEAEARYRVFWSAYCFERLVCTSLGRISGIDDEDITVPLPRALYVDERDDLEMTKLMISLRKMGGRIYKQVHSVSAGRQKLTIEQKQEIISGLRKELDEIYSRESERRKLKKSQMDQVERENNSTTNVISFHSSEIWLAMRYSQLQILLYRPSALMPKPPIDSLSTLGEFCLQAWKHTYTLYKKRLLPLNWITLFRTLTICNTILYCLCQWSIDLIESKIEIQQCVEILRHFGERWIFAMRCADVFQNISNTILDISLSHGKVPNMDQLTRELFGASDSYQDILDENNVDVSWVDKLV
# Test: PBM E-score (8-mer binding enrichment) (E-score (-0.5 to 0.5)); higher = stronger / more preferred TF binding
# Settings: protein concentration: 200 nM; construct: GST-full length
# Summary of the method: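 Each ungapped eight-base word and its reverse complement, pooled, received an E-score from the Universal PBM Analysis Suite. Underlying scans, normalised with masliner, recorded fluorescent anti-GST bound to GST-tagged yeast transcription factors. These were applied at about 100-200 nM to universal all-10-mer Agilent arrays double-stranded by primer extension.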
row,Sequence,PBM E-score
1,ACCCGACC,0.279
2,GAAACCCC,0.353
3,AGGCGTTG,-0.11
4,AGCGGGGA,0.375
5,AACCCGCA,0.229
6,AACCGGCA,0.106
7,ACCACCAT,-0.138
8,ACGGAGAA,0.188
9,AAAATATT,0.114
10,ATACGGGC,0.103
11,ACGACCCA,-0.191
12,GCCCTTAC,-0.0337
13,GGGGAGTA,0.0545
14,GCCCGCCC,0.271
15,GCCATACA,-0.138
16,CTCAATCA,-0.00421
17,AATATATT,0.208
18,CTCTGCCA,-0.235
19,TCTTTACA,-0.117
20,CGGTTCTA,0.36
21,AGGTGCGC,0.0592
22,CAATCCGG,0.167
23,ATCGGCAG,0.219
24,TATACCGA,0.26

row,Sequence,PBM E-score
1,GAGTCGGA,0.307
2,CACCGATG,0.357
3,AATCGCGT,-0.00793
4,GGCGGACA,0.357
5,ACCGGCAG,0.277
6,CGGTACTA,0.474
7,AGACCCGG,0.341
8,AAGTGCGC,0.243
9,CAACCCGG,0.0495
10,CCCGCGCG,0.342
11,CGGCATCC,0.224
12,AATCCCCC,0.127
13,AGCTCCGG,0.362
14,ATTATCCA,-0.0234
15,CTCCTCTC,-0.308
16,TGACCTAA,-0.117
17,ATCTCTGA,-0.172
18,AAGGACCT,0.00048
19,ACCTCCGG,0.372
20,CACCCCGC,0.394
21,CCACACGC,-0.0412
22,CATATCAC,0.0389
23,AGGAGGTA,-0.0118
24,ACCGCAGT,0.206

row,Sequence,PBM E-score
1,CTGCCCGC,0.06
2,CCAGTATA,-0.066
3,ACCGTCGG,0.392
4,GCCCGACA,0.334
5,GGCCGTTA,0.213
6,GTTATCGA,-0.0558
7,AGACCAGA,-0.27
8,AAAACACT,0.0252
9,AAAGTCTC,-0.145
10,ACACCGGA,0.402
11,CGGGTTAA,0.221
12,AAAGGCCT,-0.115
13,ATCGGATG,0.168
14,CCTCCTAG,-0.267
15,CACCGCGA,0.37
16,ACCCCCCC,-0.295
17,CTTCCCGA,0.0298
18,AACTAGCA,-0.134
19,AAAGAGAA,-0.00974
20,CGGATTTC,0.223
21,GACTATAC,0.0897
22,GAAGCCGC,0.202
23,ACTCCGTG,0.352
24,ACGGGAAT,0.371

row,Sequence,PBM E-score
1,AAACTCCT,0.0448
2,CATCGACG,0.0157
3,CCCGTCGA,0.206
4,ATACCGAG,0.224
5,ATCGCCGC,0.385
6,CGTCCCGC,0.2
7,CAAGTCCA,-0.171
8,CATATCCG,0.15
9,CTGATAGA,-0.0917
10,ACGGTGCC,0.372
11,ACGGACCG,0.297
12,GCGGTGTA,0.421
13,AAGTCCCT,-0.209
14,AGGACGTA,-0.182
15,AGCCCCCC,-0.282
16,CCTCTGAG,-0.141
17,AGGTTCAC,-0.164
18,CTCGGCAC,0.187
19,AATCCCGT,0.419
20,AGGCGGCC,0.235
21,ATGCCCGC,0.366
22,ATACCGCC,0.434
23,AACATATT,-0.109
24,AGCACCTG,-0.14

row,Sequence,PBM E-score
1,CGGACGTC,0.0917
2,CGACCAGC,0.128
3,AATTGCCA,-0.27
4,CCAGAACG,-0.0165
5,GCTGGCCC,-0.184
6,CTCCGTTA,0.299
7,CATCCCCG,0.264
8,ACGTTGAA,-0.0556
9,ATAGCCGC,0.312
10,AATTACCC,0.0888
11,AGAGAACC,-0.125
12,AGCGGCAG,0.276
13,CCAATTTA,0.119
14,CGGACACA,0.356
15,CTGCTATA,0.0793
16,ACCGCCGC,0.383
17,CGCATCAA,0.126
18,CGGCTTTC,0.061
19,ATAGCGCG,0.0127
20,GTTATCTA,-0.00767
21,AGTCCCGA,0.342
22,AGGTCGGA,0.326
23,CGCCGCCG,0.369
24,ACTCCGAG,0.202

row,Sequence,PBM E-score
1,AGGCGGAG,0.356
2,GGGCTAAC,-0.0393
3,TGAACTAA,-0.153
4,CCGTTACC,0.19
5,AAACCCGG,0.395
6,ACCTGACA,-0.145
7,CGACCGCC,0.255
8,GTCGGAAC,0.315
9,CGCTGCCC,-0.0156
10,ACACACCG,0.372
11,ACGGACCT,0.426
12,GGGATGAA,0.0485
13,GTCCGCAA,0.196
14,AAACCGAT,0.121
15,ACGCCGGC,0.389
16,AACCCTCC,-0.0222
17,GAAAGGCA,0.126
18,CCATGACG,0.0201
19,ATCACCTG,0.0314
20,CGTGTTAC,-0.0374
21,ATCGGACG,0.305
22,AACGCCTT,-0.00961
23,ACACACCC,0.0669
24,AGGGGCGA,-0.0945

row,Sequence,PBM E-score
1,ACCGGTGA,0.319
2,GAGAGTGC,-0.209
3,GGGTGTCA,-0.073
4,GCCCAAGA,-0.114
5,GACCGTCC,0.21
6,CATGTTCA,-0.334
7,AATCCCGC,0.398
8,ACCGCTCT,0.226
9,AAGCCCGT,0.417
10,GCGTCGGA,0.345
11,AATATGCT,0.00961
12,ACAGCCCC,-0.0495
13,AGCTAGGG,-0.0617
14,AACACCCT,-0.128
15,AACCACCA,-0.124
16,CAGCGGGC,0.224
17,AAATTCAG,-0.221
18,CTTTTTAC,0.145
19,CGGTCGGA,0.313
20,ATAGACAA,-0.202
